Compound activity as filed in PubChem BioAssay.
Hits are enriched below; roughly 1.5% of the tested compounds scored in any of these assays.
CCHF vOTU inh: CCHFV vOTU protease inhibition. Pep-AMC fluorescence. inhibition, % at 11.5 µM. 0.55% of 370,000 active. AID 651958; in the data active = inhibition above about 30%; note: 0% = vehicle wells with enzyme and 100% = no enzyme wells
PrPC surface inh: inhibitors of human cell surface prion protein PrPC; TR-FRET read-out; inhibition, % at 13.8 µM; 0.43% of 370,000 active; P04156; in the data active = inhibition above about 24%; note: 0% = median of the test wells and 100% = reference compound wells
VHR inh abs: DUSP3 (human) phosphatase inhibition. P51452. recombinant VHR phosphatase, pNPP absorbance. inhibition, % at 13.3 µM. 0.52% of 290,000 active; in the data active = inhibition above about 50%
Target sequence (P51452 whole entry, looked up): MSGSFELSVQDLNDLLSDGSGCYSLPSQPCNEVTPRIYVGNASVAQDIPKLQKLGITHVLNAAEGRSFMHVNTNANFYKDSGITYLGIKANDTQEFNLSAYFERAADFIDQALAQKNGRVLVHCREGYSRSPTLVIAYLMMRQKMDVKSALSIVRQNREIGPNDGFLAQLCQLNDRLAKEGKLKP
SSB-PriA inh: inhibitors of Klebsiella pneumoniae PriA binding to SSB C-terminal tail. 0.6% of 430,000 active. inhibition, % at 33 µM. AlphaScreen SSBct-PriA binding, biotinylated peptide; in the data active = inhibition mostly above about 37%, no sharp cut-off; inactive = mostly below about 20%;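 note: plate controls were negative control peptide for no effect and reference peptide for full effect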
TcdB GH inh: inhibitors of Clostridioides difficile toxin B glycohydrolase | TcdB glycohydrolase enzymatic assay, plate reader | inhibition, % at 9.99 µM | 0.24% of 350,000 active; in the data active = inhibition above about 10%
Vc quorum ag: inducers of Vibrio cholerae quorum light production without autoinducers; AID 588436; activation, % at 18.7 µM; V. cholerae BH1578 lux reporter, luminescence, 6 h; 0.16% of 350,000 active; in the data active = activation mostly above about 9.7%, no sharp cut-off
An asterisk follows results filed as active; i = inactive; . = not tested or not shown; + = active, no number.

SMILES	CCHF vOTU inh	PrPC surface inh	VHR inh abs	SSB-PriA inh	TcdB GH inh	Vc quorum ag
CO[C@@H](CNC(=O)c1noc2c1CCCC2)c1ccc(Cl)s1	.	.	.	4	.	.
COc1ccc(-c2nc(CN3CCC(C(=O)N4CCOCC4)CC3)c(C)o2)cc1C	-7	10	57*	0	-1	0
Cc1ccc2ccc3cccnc3c2n1	-12	-4	.	50*	1	i
CC(=NOCC(=O)Nn1c(=O)[nH]c2ccccc2c1=O)c1cccs1	.	.	.	2	.	.
COc1ccccc1C1NC=C([N+](=O)[O-])C=C1[N+](=O)[O-] (stereo not drawn)	4	-25	-5	45*	1	0
CC(C(=O)OCC(=O)c1c(N)n(C)c(=O)n(C)c1=O)N1C(=O)c2ccccc2C1=O (stereo not drawn)	4	6	8	-2	14*	i
CC(=O)c1cc2c(cc1NC(=O)CN1CCCCCCC1)OCO2	4	-5	-4	-10	.	i
COc1ccc(Cn2c(C3CCCCC3)nc3c(c(=O)c4ccccc4n3C)c2=O)cc1	.	.	54*	-5	.	.
Cn1cc(C(=O)N2CCC(c3ccc4c(c3)OCO4)C2)nn1 (stereo not drawn)	.	.	.	8	.	.
COc1nccnc1O[C@H]1CCN(C(=O)C2CCN(S(C)(=O)=O)CC2)C1	.	.	.	1	.	.
C=CCn1cnc2c(c1=O)c1nc3ccccc3nc1n2/N=C/c1cccc(OC)c1OC	-11	7	101*	.	1	8
Cc1ccc(N/N=C/c2ccncc2)cc1	-7	17	57*	.	-1	-1
O=C(Nc1ccc2nc(-c3ccccc3)[nH]c2c1)c1ccco1	-3	-12	6	3	.	-1
CC1CCN(c2nc3ccc(C(=O)NCCCN4CCCCC4)cc3s2)CC1	-2	-14	37	-12	0	0
CC1CCN(S(=O)(=O)c2ccc3c(c2)N(CC(=O)NCCCN2CC(C)CC(C)C2)C(=O)CS3)CC1 (stereo not drawn)	-11	-8	56*	-8	2	-1
Cc1cc2ncccc2[nH]c1=O	.	.	.	-5	.	.
CCn1cc([C@H]2C(C(N)=O)=C(C)N=C3SCC(=O)N32)cn1	.	.	.	-16	.	.
CCOC(=O)CNC(=O)c1cc(-c2ccccn2)nc2c(C)c(Cl)ccc12	-19	-9	53*	4	-1	i
O=S(=O)(c1cccc2cccnc12)N1CCC(Oc2ncccc2Br)CC1	.	.	.	-15	.	.
Cc1nc(-c2ccccc2Cl)sc1CNC(=O)Nc1cccs1	.	.	.	-7	.	.
COc1ccc(S(=O)(=O)N2CCN(Cc3ccc(OC)c(OC)c3)CC2)cc1	-8	0	51*	-6	1	2
O=C(CNC(=O)C1COc2ccccc2O1)N/N=C\c1ccccc1Cl (stereo not drawn)	0	-1	56*	.	0	i
Cc1ccc(S(=O)(=O)/N=c2\sccn2C)cc1	3	1	5	.	.	46*
Cc1cccc(NCc2ccc(O)c3ncccc23)c1	-1	-4	8	47*	1	0
O=C(NCCCc1ccccc1)NCCn1nc(-n2cncn2)ccc1=O	.	.	.	-4	.	.
SMILES	CCHF vOTU inh	PrPC surface inh	VHR inh abs	SSB-PriA inh	TcdB GH inh	Vc quorum ag
O=C(c1ccc(OC(F)(F)F)cc1)N1CCC(CSc2ccccn2)CC1	.	.	.	-3	.	.
O=C(c1cccs1)c1ccc(CNC(=O)c2ccccc2Cl)s1	.	.	.	-13	.	.
CCOc1ncc(NC(=O)COc2ccc(Cl)cc2)c(N(C)C)n1	.	.	.	-5	.	.
Nc1ccc(OCCCc2c(N)nc(N)nc2N)cc1	-6	-2	13	-5	12*	1
c1ccc(-c2csc(Nc3ccccn3)n2)cc1	10	-10	-1	-6	0	-1
COC(=O)C(=CNc1cccc2ccccc12)[N+](=O)[O-]	.	.	.	55*	.	.
COCCn1c(SCC(=O)Nc2cccc(F)c2)nc2c([nH]c3ccccc32)c1=O	-1	-3	0	-4	0	i
NS(=O)(=O)c1ccc(CCNC(=O)c2ccc(OCc3nc(-c4ccco4)cs3)cc2)cc1	.	.	.	-5	.	.
O=C(CSc1ccc(F)cc1)Nc1nnc(Cc2ccc3c(c2)OCO3)o1	.	.	.	-6	.	.
CC(=O)Nc1cccc(Oc2nc(-c3ccccn3)nc3ccccc23)c1	1	-4	5	-7	1	i
CCCN1CCCc2cc(CCNC(=O)c3ccc(OC)cc3)ccc21	.	.	.	74*	.	.
COc1cccc(C(=O)NNC(=O)c2cccnc2)c1	11	2	60*	5	0	0
COc1ccc(OC)c(Nc2nnc(C)c(=O)[nH]2)c1	6	14	19	-9	0	.
O=C(CN1CCN(CCN2C(=O)c3cccc4cccc(c34)C2=O)CC1)c1ccc(Cl)cc1	.	.	-2	.	.	.
O=C(NCCn1ccc(-c2ccncc2)n1)c1ccc2c(c1)OCO2	.	.	.	-4	.	.
CCCCn1c(N)c(Sc2ccccc2[N+](=O)[O-])c(=O)[nH]c1=O	5	-31	51*	-15	-1	-4
O=C(CSc1cccc2cccnc12)NC1CCS(=O)(=O)C1 (stereo not drawn)	.	.	.	37*	.	.
CCC(=O)Oc1ccc2c(C)c(Cl)c(=O)oc2c1	-265	4	-18	12	.	0
N#Cc1ccccc1Cn1c(=O)n(CCC(=O)NCc2ccccc2Cl)c(=O)c2ccccc21	.	.	.	-8	.	.
CN(C)CCN(C(=O)c1ccccc1[N+](=O)[O-])c1nc2ccc(Br)cc2s1	.	.	.	47*	.	.
O=C(Cn1ncc2c([nH]c3ccccc32)c1=O)N1CCN(c2ccc(F)cc2)CC1	7	-8	51*	-9	1	0
CCN(CCCNC(=O)CC(C(=O)N1CCc2ccccc21)n1ccnc1)c1cccc(C)c1 (stereo not drawn)	0	-8	21	47*	.	-1
COc1ccc(/C=N/NC2=NS(=O)(=O)c3ccccc32)cc1	0	1	3	.	-1	0
Cc1cc2ccccn2c1C(=O)c1ccc(N/N=C/c2ccc(C(=O)O)cc2)c([N+](=O)[O-])c1	-1	-6	83*	i	-1	i
CCOc1ccc(C(=O)/C=C/Nc2ccc(S(=O)(=O)Nc3cc(C)nc(C)n3)cc2)cc1	-7	-1	50*	-1	0	.
SMILES	CCHF vOTU inh	PrPC surface inh	VHR inh abs	SSB-PriA inh	TcdB GH inh	Vc quorum ag
COc1ccc(C)cc1NC(=O)c1cccc(N2C(=O)[C@@H](C)CS2(=O)=O)c1	.	.	.	-5	.	.
CCc1cccc2sc(N(CCCn3ccnc3)C(=O)c3cccc(OC)c3OC)nc12	.	.	.	42*	.	.
C[C@@H]1CN([C@H](C)CO)S(=O)(=O)c2ccc(-c3ccncc3)cc2O[C@H]1CN(C)Cc1ccccc1	.	.	.	.	2	.
Cc1ccc(-n2c(O)c(C=NNC(=O)c3ccncc3)c(=O)[nH]c2=O)cc1C	.	.	.	2	.	.
CCC1CCCCN1CCCNC(=O)c1ccc(/C=C2/Sc3ccccc3NC2=O)cc1 (stereo not drawn)	4	-25	12	-11	1	0
CCOC(=O)c1cc(C)sc1N1C(=O)C2C3C=CC(C3)C2C1=O (stereo not drawn)	8	12	4	-7	.	30*
O=C(O)c1cc(-n2nnnc2SCc2ccc([N+](=O)[O-])cc2)ccc1Cl	2	-12	.	-11	6	-1
CC(C)[C@H](NC(=O)Cc1ccccc1)C(=O)OCc1cc(=O)n2c(n1)sc1ccccc12	0	8	54*	-5	-1	0
C/C(=C\C(=S)Nc1ccccc1)Nc1ccc2ccccc2c1	-11	-7	-11	67*	0	0
CCc1ccc(C(=O)Nc2nc(-c3ccccn3)cs2)cc1	.	.	.	85*	.	.
CCCCCCCCCCn1c2c(c(=N)c3c1CCC3)CCC2	14	48*	26	2	.	i
Cc1ccc(-c2nnc(SCC(=O)Nc3ccc4c(c3)oc3ccccc34)n2C)c(Cl)c1	-2	5	59*	-1	.	3
COc1ccc2c(c1OC)CN1CCc3cc4c(cc3[C@@H]1[C@@H]2O)OCO4	.	.	1	3	.	i
CC(C)C(NC(=O)/C=C/c1ccc(F)cc1)C(C)C	-5	2	18	-5	.	+
S=C(NCc1ccccn1)NN=Cc1ccccn1	1	8	.	61*	-3	i
O=C(Nc1cccc(C(F)(F)F)c1)c1cccc2c(-c3cccnc3)coc12	.	.	.	.	.	i
